Sampled rows, rich in hits. Any-hit rate of the full collection: about 1.7%.
Measles CPE: compounds protecting cells from measles virus cytopathic effect, primary screen, measles RdRp inhibitor project, single point, MLSMR library, absorbance | hit rate 1.5% among 140,000 | Measles virus-infected cells, CPE protection | AID 841, 2007 | protection (pct of control), % at 4 µM; in the data active = protection mostly above about 24%, no sharp cut-off; inactive = mostly below about 26%
PTPN22 act: LYP phosphatase activators, primary screen, biochemical, DiFMUP fluorescence, 2 µM. recombinant LYP; 0 = plate median, 100 = signal doubled. activation, % at 2 µM. hit rate 0.11% among 96,000. AID 697, 2007;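 active = activation at 2 µM above a set limit, the mean plus 5 SD, cut at about 37% in these data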
Target sequence (Q9Y2R2 whole entry, looked up): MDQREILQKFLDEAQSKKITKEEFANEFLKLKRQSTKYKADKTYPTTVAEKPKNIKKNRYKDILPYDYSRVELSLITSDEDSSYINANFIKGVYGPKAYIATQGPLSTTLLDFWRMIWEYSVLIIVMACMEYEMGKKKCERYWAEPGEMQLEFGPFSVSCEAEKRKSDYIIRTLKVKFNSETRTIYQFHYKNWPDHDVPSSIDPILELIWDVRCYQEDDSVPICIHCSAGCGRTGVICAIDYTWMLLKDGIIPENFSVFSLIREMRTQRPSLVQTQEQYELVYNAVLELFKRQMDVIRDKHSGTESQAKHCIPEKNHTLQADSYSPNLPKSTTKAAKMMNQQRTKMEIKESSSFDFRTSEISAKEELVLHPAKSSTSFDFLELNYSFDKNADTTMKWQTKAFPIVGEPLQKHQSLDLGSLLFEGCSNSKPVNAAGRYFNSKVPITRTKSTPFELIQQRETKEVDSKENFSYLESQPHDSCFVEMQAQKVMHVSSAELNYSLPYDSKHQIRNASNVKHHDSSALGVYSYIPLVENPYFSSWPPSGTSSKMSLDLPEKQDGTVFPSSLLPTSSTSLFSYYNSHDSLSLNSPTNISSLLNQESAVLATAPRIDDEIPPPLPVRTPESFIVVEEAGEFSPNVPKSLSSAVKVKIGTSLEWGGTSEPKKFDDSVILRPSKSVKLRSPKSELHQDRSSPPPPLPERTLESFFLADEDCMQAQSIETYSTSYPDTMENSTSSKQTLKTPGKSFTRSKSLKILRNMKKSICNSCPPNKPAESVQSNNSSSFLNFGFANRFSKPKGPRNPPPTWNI
PTPN22 inh 2: PTPN22 phosphatase inhibitors, primary screen, biochemical, DiFMUP fluorescence, 2 µM. recombinant LYP catalytic domain. inhibition, % at 2 µM. hit rate 0.21% among 96,000. AID 640, 2007;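 active = inhibition at 2 µM at or above a set limit, the screen mean plus 3 SD, cut at about 24% in these data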
A number is an active result.

What do the screens show for `CC(/C=N/n1c(-c2ccc(Cl)cc2)n[nH]c1=S)=C\c1ccco1`?
Measles CPE: inactive

Results for CSc1ccccc1NC(=O)CO/N=C(\C)c1cc2ccccc2o1 ?
Measles CPE: inactive

How did CCC(C)(C)n1nnnc1CN1CCc2ccccc21 do in these assays?
Measles CPE: 72.8; PTPN22 act: inactive; PTPN22 inh 2: inactive

Results for Cc1cccc2cc(CN(CC3CCCO3)C(=S)NCc3ccco3)c(=O)[nH]c12 (stereo not given) ?
Measles CPE: 31

How did CCn1cnc2sc(C(=O)N3CCN(Cc4ccc5c(c4)OCO5)CC3)c(C)c2c1=O do in these assays?
Measles CPE: inactive; PTPN22 act: inactive; PTPN22 inh 2: inactive

How did O=C(O)C1C2C=CC(C2)C1C(=O)NCCCc1ccccc1 (stereo not given) do in these assays?
Measles CPE: inactive

Results for C/C(=N\OCC(=O)NC12CC3CC(CC(C3)C1)C2)c1cc2ccccc2o1 ?
Measles CPE: 19

What do the screens show for `CC1CN(CC(O)COC(c2ccccc2)c2ccccc2)CC(C)O1` (stereo not given)?
Measles CPE: 30.7

Results for O=C(CCc1ccccc1)Nc1c(F)c(F)c(F)c(F)c1F ?
Measles CPE: inactive; PTPN22 act: inactive; PTPN22 inh 2: inactive

Results for Cn1c2c(c(=O)n(C)c1=O)C(NC(=O)c1cccs1)(C(F)(F)F)C(=O)N2 (stereo not given) ?
Measles CPE: inactive; PTPN22 act: inactive; PTPN22 inh 2: inactive

How did CCN(CC)S(=O)(=O)c1ccc(NC(=O)c2ccc(N(C)S(C)(=O)=O)cc2)cc1 do in these assays?
Measles CPE: inactive; PTPN22 act: inactive; PTPN22 inh 2: inactive

How did CCOC(=O)N1CCN(C(=O)c2ccc3c(=O)n(-c4ccc(F)cc4)c(=S)[nH]c3c2)CC1 do in these assays?
Measles CPE: 27.5; PTPN22 act: inactive; PTPN22 inh 2: inactive

What do the screens show for `CCn1cnc2sc(C(=O)N(Cc3ccc(N(C)C)cc3)Cc3ccco3)c(C)c2c1=O`?
Measles CPE: 55.1

How did Cc1cc2c(cc1C)N(C(=O)CSC1=NCCS1)C(C)(C)c1ssc(=S)c1-2 do in these assays?
Measles CPE: inactive; PTPN22 act: inactive; PTPN22 inh 2: 27.3

How did Cc1cc(C(=O)COC(=O)c2ccccc2O)c(C)n1Cc1cccs1 do in these assays?
Measles CPE: inactive; PTPN22 act: inactive; PTPN22 inh 2: inactive

What do the screens show for `CC(=O)Nc1ccc(S(=O)(=O)N2CCCCC2c2cccnc2)cc1` (stereo not given)?
Measles CPE: 28.5; PTPN22 act: inactive; PTPN22 inh 2: inactive

What do the screens show for `Fc1cc(Br)ccc1NC(=S)Nc1ccccc1`?
Measles CPE: inactive

What do the screens show for `O=C(COC(=O)c1ccc(Br)o1)Nc1ccc(S(=O)(=O)N2CCCC2)cc1`?
Measles CPE: inactive; PTPN22 act: inactive; PTPN22 inh 2: inactive

Results for Cn1c(CNS(=O)(=O)c2ccc(F)cc2)n[nH]c1=S ?
Measles CPE: 43; PTPN22 act: inactive; PTPN22 inh 2: inactive

What do the screens show for `O=C(Cc1ccc(S(=O)(=O)N2CCOCC2)s1)Nc1ccc2c(c1)CCC2`?
Measles CPE: inactive; PTPN22 act: inactive; PTPN22 inh 2: inactive

Results for COc1ccc(OC)c(S(=O)(=O)N2CCCCC2C(=O)N2CCN(c3ccccn3)CC2)c1 (stereo not given) ?
Measles CPE: inactive

How did COC(=O)c1ccc(-c2ncc(-c3cccc4ccccc34)o2)cc1 do in these assays?
Measles CPE: inactive; PTPN22 act: inactive; PTPN22 inh 2: inactive

What do the screens show for `O=C(NCc1ccc2c(c1)OCO2)C1CC(=O)N(c2ccc(F)cc2)C1` (stereo not given)?
Measles CPE: inactive; PTPN22 act: inactive; PTPN22 inh 2: inactive

What do the screens show for `COc1cc(OC)c(C2C3=C(CCCC3=O)Nc3nc4ccccc4n32)cc1OC` (stereo not given)?
Measles CPE: inactive

Results for O=C(O)C1C2C=CC(C3CC23)C1C(=O)O (stereo not given) ?
Measles CPE: inactive; PTPN22 act: inactive; PTPN22 inh 2: inactive

How did COc1ccc(CSCC(=O)Nc2ccccc2SC)cc1 do in these assays?
Measles CPE: inactive

How did CC(C)c1ccc(C2CC(=O)c3cnc(N4CCc5ccccc5C4)nc3C2)cc1 (stereo not given) do in these assays?
Measles CPE: inactive; PTPN22 act: inactive; PTPN22 inh 2: inactive

What do the screens show for `CC1CC(C)CN(c2ncc3c(n2)CC(c2ccccc2)CC3=O)C1` (stereo not given)?
Measles CPE: 41.9; PTPN22 act: inactive; PTPN22 inh 2: inactive

How did Cc1cccc(NC(=O)CSc2nnc(CSc3nc(C)cc(C)n3)n2Cc2ccco2)c1 do in these assays?
Measles CPE: inactive; PTPN22 act: inactive; PTPN22 inh 2: inactive

What do the screens show for `COc1cccc(/C=N/N2CCN(c3ccccc3OC)CC2)c1`?
Measles CPE: 49; PTPN22 act: inactive; PTPN22 inh 2: inactive

How did COc1ccc(-n2c(SCC(=O)Nc3ccc4c(c3)OCO4)nc3ccccc3c2=O)cc1 do in these assays?
Measles CPE: inactive; PTPN22 act: inactive; PTPN22 inh 2: inactive

How did Cc1ccc(C(=O)CSc2nnc(-c3ccccc3)o2)cc1 do in these assays?
Measles CPE: inactive; PTPN22 act: inactive; PTPN22 inh 2: inactive

What do the screens show for `COc1ccccc1/C=C/C=N/n1c(-c2cc(C)[nH]n2)n[nH]c1=S`?
Measles CPE: 57

How did O=C(CN1CCN(c2ccccc2)CC1)Nc1ccccc1C(F)(F)F do in these assays?
Measles CPE: 31.7; PTPN22 act: inactive; PTPN22 inh 2: inactive

Results for CCn1c(=O)n(CC)c2cc([N+](=O)[O-])ccc21 ?
Measles CPE: inactive; PTPN22 act: inactive; PTPN22 inh 2: inactive

Results for CN(CCOc1ccc(-c2ccn(S(=O)(=O)c3cccc4ccccc34)n2)cc1)c1ccccn1 ?
Measles CPE: 44.4; PTPN22 act: inactive; PTPN22 inh 2: inactive

How did CC1(C)CC(=O)c2c(O)cc(O)cc2O1 do in these assays?
Measles CPE: inactive; PTPN22 act: inactive; PTPN22 inh 2: inactive

Results for CC(=O)Cc1nsc(NC(=O)c2c(-c3ccccc3Cl)noc2C)n1 ?
Measles CPE: inactive; PTPN22 act: inactive; PTPN22 inh 2: inactive

Results for COc1cc(/C=N/n2nnnc2N)ccc1OCc1c(C)no[n+]1[O-] ?
Measles CPE: inactive

Results for COc1cc(/C=N\n2nnnc2N)ccc1OCc1ccc(F)cc1 ?
Measles CPE: 59.7; PTPN22 act: inactive; PTPN22 inh 2: inactive

What do the screens show for `O=C1c2ccccc2C(=O)N1CCCCN1CCN(CCCCN2C(=O)c3ccccc3C2=O)CC1`?
PTPN22 act: inactive; PTPN22 inh 2: inactive

What do the screens show for `O=C(CSc1nnnn1-c1cccc2ccccc12)Nc1ccc(N2CCOCC2)c(Cl)c1`?
Measles CPE: inactive; PTPN22 act: inactive; PTPN22 inh 2: inactive

What do the screens show for `CCOC(=O)C(C)c1nc2ccccc2[nH]c1=O` (stereo not given)?
Measles CPE: 25; PTPN22 act: inactive; PTPN22 inh 2: inactive

What do the screens show for `Cn1c(=O)c2c(nc(SCc3nc(N)nc(N4CCCCC4)n3)n2C)n(C)c1=O`?
Measles CPE: inactive

What do the screens show for `Cc1nc2ccc(S(=O)(=O)N(C)CC(=O)NCc3ccc4c(c3)OCO4)cc2s1`?
Measles CPE: inactive; PTPN22 act: inactive; PTPN22 inh 2: inactive

Results for O=C(NCC1CCCO1)c1onc(CSc2ccc(Cl)cc2)c1C(=O)O (stereo not given) ?
Measles CPE: inactive; PTPN22 act: inactive; PTPN22 inh 2: inactive

What do the screens show for `CC(=O)Oc1ccc(Oc2ccc(-c3noc(C)n3)cc2)cc1`?
Measles CPE: inactive; PTPN22 act: inactive; PTPN22 inh 2: inactive

Results for COc1ccccc1Nc1nc2nonc2nc1N1CCC(C)CC1 ?
Measles CPE: 78.4

How did Cc1nc(SCC(=O)Nc2c(C)nn(C)c2C)c2cnn(-c3ccccc3)c2n1 do in these assays?
Measles CPE: 48.1; PTPN22 act: inactive; PTPN22 inh 2: inactive
